Hit rate of the full screen: of about 370,000 compounds, about 100 (0.027%) were called active. A call without a number means that no potency is given here. Calls come from the whole dose curve; as a rule, active = well fitted inhibition curve with a large enough effect in the polarisation, with a control signal flat; inconclusive = small, poorly fitted or top-dose-only effect, or effect the other way, or a change in a side signal; inactive = no such curve, though single readings can be large or run the other way; the % refers to the polarisation. Only a selection was taken, and actives are over-represented in it overall.
molecular target: Transcriptional regulator ERG (Homo sapiens) (UniProt P11308); experiment: qHTS for Small Molecule Inhibitors of the ERG Ets/DNA interaction; conditions: fluorescence polarization, His-ERG Ets domain / labelled DNA; series mostly up to 76.9 µM
Description: The Ets family of proteins is a family of ~30 conserved transcription factors defined by the presence of an ~85 amino acid domain referred to as the Ets domain, which mediates sequence-specific DNA binding to a core DNA element GGAA/T.The Ets family member ERG has been linked to several neoplasms. […] More extensive studies of the effects of over-expression of ERG in prostate cells have recently been carried out and have shown that over-expression of ERG results in increased invasion. […] We will carry out a high throughout screen to identify inhibitors of the interaction between ERG and DNA using a fluorescence polarization (FP) assay with a His-tagged ERG Ets domain and fluorescently-labeled DNA probes to develop small molecule inhibitors of this interaction as probes to test this hypothesis and lay the groundwork for the development of targeted therapies against ERG. NIH Molecular Libraries Probe Production Network [MLPCN] NIH Chemical Genomics Center [NCGC] Grant: NS066464 PI Name: John Bushweller, University of Virgina
1.5 ul of protein solution (1 uM ERG domain in 300mM KCl, 50mM Tris-HCl, 1mM EDTA, 1mM DTT, pH 7.5); 20 nl Control plate and compound library plate; 1.5 ul mixture of 5 nM Fluorescein-DNA and 100nM Texas-615-DNA solution in same buffer as above solution; measure fluorescence polarization sequentially for fluorescein (Excitation = 480 nm, Emission = 535s, 535p nm) and Texas red (Excitation = 555 nm, Emission = 632s, 632p nm).
Potency is the fitted concentration of half-maximal effect.

Transcriptional regulator ERG (Homo sapiens), sequence (P11308 whole entry, looked up, the tested form may be a part): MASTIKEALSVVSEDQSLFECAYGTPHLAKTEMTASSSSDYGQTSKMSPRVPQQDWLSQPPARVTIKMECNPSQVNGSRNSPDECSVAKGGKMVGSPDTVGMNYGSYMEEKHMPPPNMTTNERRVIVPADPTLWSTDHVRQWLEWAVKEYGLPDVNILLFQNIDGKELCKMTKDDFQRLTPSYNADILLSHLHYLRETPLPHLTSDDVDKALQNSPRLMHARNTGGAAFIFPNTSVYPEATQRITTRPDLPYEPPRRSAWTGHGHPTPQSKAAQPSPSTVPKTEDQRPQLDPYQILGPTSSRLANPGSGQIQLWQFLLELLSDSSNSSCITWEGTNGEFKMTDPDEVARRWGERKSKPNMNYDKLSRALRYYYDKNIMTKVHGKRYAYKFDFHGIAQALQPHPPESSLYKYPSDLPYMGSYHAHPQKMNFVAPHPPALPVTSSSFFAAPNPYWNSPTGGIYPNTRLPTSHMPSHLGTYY

Compound | Potency
CCN(CCCNC(=O)c1cc(Nc2ccc(OC)cc2)nc2ccccc12)c1cccc(C)c1 | inactive
CCC(=O)N1CCc2cc(Br)cc(S(=O)(=O)Nc3ccc(C)cc3C)c21 | inactive
Cc1ccccc1-c1nc2scc(CCNC(=O)C(=O)Nc3ccc(F)cc3F)n2n1 | inactive
CC(=O)Nc1cccc(NC(=O)CSc2nccn2Cc2ccc3c(c2)OCO3)c1 | inactive
CCc1ccc(S(=O)(=O)c2nnn3c2nc(N2CCN(CC)CC2)c2sccc23)cc1 | inactive
Cc1cc(C(=O)COC(=O)CNC(=O)c2ccc(F)cc2)c(C)n1Cc1ccco1 | inactive
Cc1ccc(NC(=O)CSc2nc3ccccc3c3nc(CCn4cncc4C)nn23)cc1F | inactive
Cc1cc(O)c(C(c2ccccc2)N2CCN(c3ccccc3F)CC2)c(=O)n1Cc1ccco1 (stereo unspecified) | inactive
CCc1ccccc1NC(=O)c1sc2nc3c(cc2c1N)CN(Cc1ccccc1)CC3 | inactive
Cc1ccc(N2CC(NC(=O)Cc3cccs3)CC2=O)cc1 (stereo unspecified) | inactive
COc1ccc(CCNC(=O)c2ccc(CSCc3ccc(C)cc3)o2)cc1OC | inactive
CCOc1ccccc1C(=O)NCc1ccc2c(c1)CCN2C(=O)c1ccc(F)cc1 | inactive
Cc1ccc(C)c(N2CCN(C(=O)Cn3ncc4c(=O)oc5ccc(C)cc5c43)CC2)c1 | inactive
Cc1sc(C2C(C#N)=C(N)N(c3cccc(Cl)c3)C3=C2C(=O)CCC3)cc1CN1CCOCC1 (stereo unspecified) | inactive
Cc1ccc(S(=O)(=O)NCc2nc3nc(C)cc(C)n3n2)cc1 | inactive
CCCn1c(NCc2ccccc2F)nc2ccccc21 | inactive
COc1ccc(OC)c(CNC(=O)CN2C(=O)CCn3nc(-c4cn(C)c5ccccc45)cc32)c1 | inactive
O=C(NC1CC(=O)N(c2ccc(F)cc2)C1)c1cccs1 (stereo unspecified) | inactive
CCOc1ccc(-c2cc3nc(C4CCN(C(=O)OC(C)(C)C)CC4)c(C(=O)Nc4ccc(C(=O)OC)cc4)cn3n2)cc1 | inactive

Compound | Potency
Cc1cc(C)c(NC(=O)CN2C(=O)c3cccnc3Oc3ccc(Cl)cc32)c(C)c1 | inactive
Cc1ccc(NC(=O)CSc2nc3c(c(=O)[nH]2)CN(Cc2ccc4c(c2)OCO4)CC3)cc1C | inactive
CC(C)CCNC(=O)CSc1nc2ccccc2nc1Cc1ccc(Cl)cc1 | inactive
Cc1ccc(C(=O)N2CCc3cc(CNC(=O)c4ccc(Br)cc4)ccc32)cc1 | inactive
COc1ccc(CNC(=O)CS(=O)Cc2nc(-c3cccc(C)c3)oc2C)cc1 (stereo unspecified) | inactive
O=C(CSc1nc(Nc2ccc(F)c(F)c2)c2ccccc2n1)c1ccc(Cl)cc1 | inactive
CCc1nnc2c3ccccc3nc(N3CCN(c4ccc(C)cc4C)CC3)n12 | inactive
Cc1c(NC(=O)Nc2ccc(F)c(Cl)c2)c(=O)n(-c2ccccc2)n1C | inactive
O=C(NCCc1ccc(Cl)cc1)c1ccc2nc(CCc3ccccc3)oc2c1 | inactive
CCOC(=O)c1cccc(NC(=O)C(Cc2ccccc2)NS(=O)(=O)c2cccc3nsnc23)c1 (stereo unspecified) | inactive
Cc1nnc(SCc2cc(=O)c3cc(F)ccc3[nH]2)n1C | inactive
Cc1ccc(C(=O)Nc2ccc3[nH]c(=O)c(=O)[nH]c3c2)cc1 | inactive
Cc1cccc(NC(=O)CSc2nnc(CNC(=O)c3cccc(C)c3)n2-c2ccccc2)c1 | inactive
COc1ccc(-c2nc(CS(=O)CC(=O)NCc3cccnc3)c(C)o2)cc1OC (stereo unspecified) | inactive
CCN(CC)CCCC(C)n1c2nc(=O)[nH]c(=O)c-2nc2cc(Cl)ccc21 (stereo unspecified) | 35.5 µM (active)
COc1ncnc2c1N=C1CC(C)(C)CC(N)=C1S2 | 35.5 µM (active)
CCC(=O)N1CCc2cc(S(=O)(=O)NCCC(=O)Nc3cccc(C)c3C)ccc21 | inactive
CCS(=O)(=O)N1CCC(n2c(C)nc3cccnc32)CC1 | inactive
Cc1cc(C)nc(NS(=O)(=O)c2ccc(NC(=O)c3cc(=O)c4ccc(C)c(C)c4o3)cc2)n1 | inactive

Compound | Potency
Cc1nn2c(=O)cc(COC(=O)CNC(=O)c3ccc(F)cc3)nc2s1 | inactive
CCN(CCCNC(=O)Cn1ncc2c3ccccc3n(C)c2c1=O)Cc1ccccc1 | inactive
CC1=C(C(=O)N2CCN(c3cccc(C(F)(F)F)c3)CC2)C2(CCCCC2)OC1=O | inactive
CCCCc1nn2c(=O)cc(COC(=O)c3ccc(NC(=O)c4ccccc4C)cc3)nc2s1 | inactive
CC(C)c1ccc(NC(=O)CN(C)S(=O)(=O)c2ccc3c(c2)c(=O)n(C)c(=O)n3C)cc1 | inactive
O=C(CN1CCN(Cc2ccc(Cl)cc2)C1=O)NCc1ccc(F)cc1 | inactive
Cc1cc(C(=O)Nc2cccc(C(F)(F)F)c2)c2c(C)nn(-c3cccc(F)c3)c2n1 | inactive
O=C(CCc1ccccc1)NCc1ccc2c(c1)CCN2C(=O)c1ccccc1 | inactive
COc1ccc(-c2cccc(NS(=O)(=O)c3cc(C)c(OC)c(C)c3C)c2)nn1 | inactive
CCCn1c2ccccc2c2cnn(CC(=O)N3CCCC(C(=O)OCC)C3)c(=O)c21 (stereo unspecified) | inactive
CCc1ccc(CN(Cc2ccco2)C(=O)c2ccccc2Cl)cc1 | inactive
CC(C)(C)c1ccc(C(=O)Nc2ccc3c(c2)CCCN3C(=O)c2cccs2)cc1 | inactive
CCOc1ccc(C(=O)/C=C/c2cn(CC(O)CN3CCCCCC3)c3ccccc23)cc1 (stereo unspecified) | inactive
Cc1ccc(-n2ncc(C(=O)N(C)Cc3ccccc3)c2-n2cccc2)cc1 | inactive
Cc1nnc(N2CCC(C(=O)Nc3ccc(F)cc3)CC2)c2nn(-c3ccc(Cl)cc3)c(C)c12 | inactive
COc1cc(C(=O)Nc2ccc(OCc3cc(=O)n4ccc(C)cc4n3)cc2)cc(OC)c1OC | inactive
O=C(CNC(=O)c1ccco1)OCC(=O)c1ccccc1 | inactive
Cc1ccc(-c2nnc(Nc3ccc(OCC(N)=O)cc3)c3ccccc23)cc1S(=O)(=O)NCC1CCCO1 (stereo unspecified) | inactive
